# Assay results as given in PubChem BioAssay AID1159580 (chemical genetic matrix, 2015).
# Among all 5,500 compounds or so, about 2,000 (36%) were called active. Another 18% or so got no clear call; they are omitted. Some of the results follow. Values without a mark were called inactive. No stated cut-off is given here; in the data, active means normalized growth mostly below about 0.91 (no sharp cut-off); inconclusive means no clear call, values can overlap the other calls; inactive means mostly above about 0.92.
# Test: chemical genetic growth profiling, strain panel (AID 1159580);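 further: tested at 20 µM; growth read once vehicle control cultures reached saturation at 30 °C; 1 = growth at the plate median or of vehicle wells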
# Details: S. cerevisiae deletion strains, growth OD
smiles,measurement,setting,value
CC(=O)Oc1c2c(c3c(c1CC=C(C)C)O[C@]14C(=C[C@@H]5CC1C(C)(C)OC4(C/C=C(\C)C(=O)O)C5=O)C3=O)OC(C)(CCC=C(C)C)C=C2 (some centres not stated),normalized growth,"locus YAL021C, strain ccr4, stronger effect = lower value",1
same,normalized growth,"locus YAL026C, strain drs2, stronger effect = lower value",0.979
same,normalized growth,"locus YAL030W, strain snc1, stronger effect = lower value",0.976
same,normalized growth,"locus YBL061C, strain skt5, stronger effect = lower value",0.949
same,normalized growth,"locus YBR009C, strain hhf1, stronger effect = lower value",0.958
same,normalized growth,"locus YBR023C, strain chs3, stronger effect = lower value",0.964
same,normalized growth,"locus YBR171W, strain sec66, stronger effect = lower value",0.974
same,normalized growth,"locus YBR231C, strain swc5, stronger effect = lower value",0.94
same,normalized growth,"locus YBR279W, strain paf1, stronger effect = lower value",0.961
same,normalized growth,"locus YCL011C, strain gbp2, stronger effect = lower value",0.988
same,normalized growth,"locus YCL016C, strain dcc1, stronger effect = lower value",0.987
same,normalized growth,"locus YCL061C, strain MRC1, stronger effect = lower value",0.98
same,normalized growth,"locus YCL069W, strain vba3, stronger effect = lower value",0.984
same,normalized growth,"locus YCR088W, strain abp1, stronger effect = lower value",0.985
same,normalized growth,"locus YDL005C, strain med2, stronger effect = lower value",0.968
same,normalized growth,"locus YDL040C, strain nat1, stronger effect = lower value",0.977
same,normalized growth,"locus YDR001C, strain nth1, stronger effect = lower value",0.985
same,normalized growth,"locus YDR069C, strain doa4, stronger effect = lower value",0.977
same,normalized growth,"locus YDR137W, strain rgp1, stronger effect = lower value",0.775 (active)
same,normalized growth,"locus YDR159W, strain sac3, stronger effect = lower value",0.87
same,normalized growth,"locus YDR195W, strain ref2",1.01
same,normalized growth,"locus YDR297W, strain sur2, stronger effect = lower value",0.959
same,normalized growth,"locus YDR334W, strain swr1, stronger effect = lower value",0.976
same,normalized growth,"locus YDR335W, strain msn5, stronger effect = lower value",0.997
same,normalized growth,"locus YDR392W, strain spt3, stronger effect = lower value",0.547 (active)
same,normalized growth,"locus YEL003W, strain gim4, stronger effect = lower value",0.96
same,normalized growth,"locus YEL037C, strain rad23, stronger effect = lower value",0.995
same,normalized growth,"locus YEL061C, strain CIN8 (second series), stronger effect = lower value",0.984
same,normalized growth,"locus YER015W, strain faa2, stronger effect = lower value",0.973
same,normalized growth,"locus YER016W, strain bim1, stronger effect = lower value",0.971
same,normalized growth,"locus YER111C, strain swi4, stronger effect = lower value",0.981
same,normalized growth,"locus YER155C, strain BEM2 (second series), stronger effect = lower value",0.922
same,normalized growth,"locus YFR010W, strain ubp6, stronger effect = lower value",0.973
same,normalized growth,"locus YGL167C, strain pmr1, stronger effect = lower value",0.973
same,normalized growth,"locus YGL173C, strain kem1, stronger effect = lower value",0.939
same,normalized growth,"locus YGL227W, strain vid30, stronger effect = lower value",0.981
same,normalized growth,"locus YGL240W, strain doc1, stronger effect = lower value",0.951
same,normalized growth,"locus YGL253W, strain hxk2, stronger effect = lower value",0.967
same,normalized growth,"locus YHR013C, strain ard1, stronger effect = lower value",0.875
same,normalized growth,"locus YHR027C, strain rpn1, stronger effect = lower value",0.98
same,normalized growth,"locus YHR142W, strain chs7, stronger effect = lower value",0.991
same,normalized growth,"locus YJL092W, strain hpr5, stronger effect = lower value",0.988
same,normalized growth,"locus YJL095W, strain BCK1 (second series), stronger effect = lower value",0.971
same,normalized growth,"locus YJL115W, strain asf1, stronger effect = lower value",0.982
same,normalized growth,"locus YJL129C, strain trk1, stronger effect = lower value",0.89
same,normalized growth,"locus YJL154C, strain vps35, stronger effect = lower value",0.992
same,normalized growth,"locus YJL164C, strain tpk1, stronger effect = lower value",0.986
same,normalized growth,"locus YJL166W, strain qcr8, stronger effect = lower value",0.937
same,normalized growth,"locus YJL187C, strain SWE1, stronger effect = lower value",0.972
same,normalized growth,"locus YKL160W, strain elf1, stronger effect = lower value",0.957
same,normalized growth,"locus YKR026C, strain gcn3, stronger effect = lower value",0.983
same,normalized growth,"locus YKR091W, strain srl3, stronger effect = lower value",0.984
same,normalized growth,"locus YLL001W, strain dnm1, stronger effect = lower value",0.945
same,normalized growth,"locus YLL026W, stronger effect = lower value",0.968
same,normalized growth,"locus YLL041C, strain sdh2, stronger effect = lower value",0.983
same,normalized growth,"locus YLR027C, strain aat2, stronger effect = lower value",0.948
same,normalized growth,"locus YLR221C, strain rsa3, stronger effect = lower value",0.947
same,normalized growth,"locus YLR258W, strain gsy2, stronger effect = lower value",0.994
same,normalized growth,"locus YLR262C, strain YPT6 (second series), stronger effect = lower value",0.874
same,normalized growth,"locus YLR320W, strain mms22, stronger effect = lower value",0.899
same,normalized growth,"locus YLR342W, strain FKS1, stronger effect = lower value",0.963
same,normalized growth,"locus YLR357W, strain rsc2, stronger effect = lower value",1.01
same,normalized growth,"locus YLR370C, strain arc18, stronger effect = lower value",0.958
same,normalized growth,"locus YLR384C, strain iki3, stronger effect = lower value",0.964
same,normalized growth,"locus YML120C, strain ndi1, stronger effect = lower value",0.985
same,normalized growth,"locus YMR058W, strain fet3, stronger effect = lower value",0.991
same,normalized growth,"locus YMR125W, strain sto1, stronger effect = lower value",0.992
same,normalized growth,"locus YMR129W, stronger effect = lower value",0.97
same,normalized growth,"locus YMR205C, strain PFK2, stronger effect = lower value",0.878
same,normalized growth,"locus YMR231W, strain pep5, stronger effect = lower value",0.984
same,normalized growth,"locus YNL071W, strain lat1, stronger effect = lower value",0.878 (active)
same,normalized growth,"locus YNL209W, strain ssb2, stronger effect = lower value",0.982
same,normalized growth,"locus YNL248C, strain rpa49, stronger effect = lower value",0.973
same,normalized growth,"locus YNL322C, strain KRE1 (second series), stronger effect = lower value",1
same,normalized growth,"locus YNR049C, strain mso1, stronger effect = lower value",0.982
same,normalized growth,"locus YOR001W, strain rrp6, stronger effect = lower value",0.915
same,normalized growth,"locus YOR070C, strain gyp1, stronger effect = lower value",0.957
same,normalized growth,"locus YOR080W, strain dia2, stronger effect = lower value",0.979
same,normalized growth,"locus YOR083W, strain WHI5, stronger effect = lower value",0.99
same,normalized growth,"locus YOR106W, strain vam3, stronger effect = lower value",0.98
same,normalized growth,"locus YOR265W, strain rbl2, stronger effect = lower value",0.979
same,normalized growth,"locus YOR270C, strain vph1, stronger effect = lower value",0.808
same,normalized growth,"locus YOR290C, strain snf2, stronger effect = lower value",0.989
same,normalized growth,"locus YPL051W, strain arl3, stronger effect = lower value",0.914 (active)
same,normalized growth,"locus YPL078C, strain atp4, stronger effect = lower value",1.01
same,normalized growth,"locus YPL106C, strain sse1, stronger effect = lower value",0.984
same,normalized growth,"locus YPL240C, strain hsp82, stronger effect = lower value",0.984
